Reference: the OligoGym collection

What follows are sequences tested against HMP19 (assay: pooled miR-30 sensor sort-seq; sequence = guide strand). Details: shRNA.

Sequence | sensor-assay potency score (higher = more potent)
TAAGTGATTAACCTCCAAGGGA | -0.21
TTGTTCTTCTGTTCCGGCTGAT | 0.313
TTGTACATGAGCCTGACTCGGC | -0.338
TCTTGTCTTCACAATCACCTTT | -0.0794
TAAACCACCAGGAACACGATGC | -0.408
TACAGTGTTGTCTTGTAACTGG | -0.189
TATCGGTTCAGACAACTCCAGC | -1.43
TTGGTTCCCTTCTCGCTGGGGT | 0.36
TTATAGACGAATCCCTCTGGGC | -0.74
TTCACAATCACCTTTTCTGGAG | -0.586
TTCTTGTCTTCACAATCACCTT | -1.21
TTCGGCACCCGGAACTTCCCTT | -0.311

These sequences were tested against HMX2 in the same assay as above. Details: shRNA.

Sequence | sensor-assay potency score (higher = more potent)
ATGGACTGGATGGTGAAGCTGG | -1.05
TTAAAGTCCGAGTGCGAAGGAG | -0.61
TCCGAGGACACGGACAGGCTGC | -1.46
TTCTTTAAAGTCCGAGTGCGAA | -1.59
TAAAGTCCGAGTGCGAAGGAGA | -1.28
TCGAGCTGGTACACCTGGCTGC | -0.393
TTCTCTTCTTTAAAGTCCGAGT | -1
TGGAACCAAGTCTTTACCTGGG | -0.326
TCTTCTTCTTGGCCGCGCCGGC | -1.36
TGTATAGGTTGTAGAGAGGTAA | -0.622
TTTCTCTTCTTTAAAGTCCGAG | -0.831
TGAAGCTGGAGACGCCACCGGC | -0.77

The sequences below were run against HNF1A in the same assay as above. Details: shRNA.

Sequence | sensor-assay potency score (higher = more potent)
TGAGCTCTGGTACAGCACCAGG | -1.55
TTGTAGACACGCACCTCCGTGA | -0.58
TACAGCACCAGGCTGCTGGAGG | -0.908
TTGCTGGAGTCTGAGCTCTGGT | -1.14
ATGAAGGTCTCGATGACGCTGT | 0.222
ATCGTCGTCCGTCTCGTCCTCG | -0.832
TGGTTGGTAGCTCATCACCTGT | -1.74
TACTTCTGCAGTCTCACTGGTC | -0.169
TAGCGTCTCTCGCTCCTCCTTG | -0.628
TAGGACTTGACCATCTTCGCCA | 0.419
TTGATGACCGGCACACTCTGTG | 0.355
TTCTGTACTCAGCAGGCTGTGG | -0.687

The sequences below were run against HNRNPL in the same assay as above. Details: shRNA.

Sequence | sensor-assay potency score (higher = more potent)
TTGTGTAGTCCCAAGTATCCTG | 0.0698
TACAGCGTAGCCATCAGCCATC | -1.38
TCTTGAACACATTCAAGCGTGT | 0.0553
TAGAGTAGTTGACAAAAGCTGG | -0.329
